From PubChem BioAssay
The source made the active and inactive calls.

Experiments:
Albumin (Bos taurus) = Albumin (Bos taurus) (UniProt P02769); test: compounds binding labelled BSA control protein – biochemical, small-molecule microarray, Alexa647 label, 635/667 nm fluorescence, artefact control for SMM control protein annotation, profiling panel (AID 1118); details: BSA-A647 binding, fluorescence 635 nm, higher = more signal;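 further: score merges 667 nm emission intensity and signal-to-noise per printed compound spot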
[1] = probe aXIP binding to arrayed compounds – biochemical, NeuroSMM set, 635/667 nm fluorescence, primary screen (AID 1119); details: small-molecule microarray, higher = more signal, called active from +8 up or from −8 down;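 further: probe is the protein aXip251-270 applied at 1 µg/mL to compound-printed slides; binding of probe to printed compounds measured as 667 nm fluorescence plus signal to noise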
[2] = probe aNOTCH3 binding on compound microarray – biochemical, small-molecule microarray, 635/667 nm fluorescence, primary screen (AID 1120); details: higher = more signal;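 further: probe is a biotin-tagged antibody raised against NOTCH3 rather than NOTCH3 protein; score merges spot fluorescence near 667 nm with spot signal to noise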
[3] = probe aNOTCH2 binding on compound microarray – biochemical, small-molecule microarray, 635/667 nm fluorescence, primary screen (AID 1121); details: higher = more signal;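 further: score merges feature fluorescence read at 667 nm with its signal to noise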
[4] = biological target: Carbonic anhydrase 2 (Homo sapiens) (UniProt P00918); test: compounds binding carbonic anhydrase 2 – biochemical, small-molecule microarray, Alexa647-labelled CAII, profiling panel (AID 1122); details: CAII-A647 binding fluorescence, higher = more signal
[5] = COS7 lysate on small-molecule microarray, probe aHis, 635 nm (AID 1123); details: COS7 cell lysate, fluorescence, higher = more signal;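 further: z-score combines 667nm fluorescence intensity with signal-to-noise per printed compound spot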
[6] = probe aLAP1 signal on lysate-treated microarray – cell lysate, small-molecule microarray, COS7 lysate, primary screen (AID 1124); details: probe aLAP1, fluorescence, higher = more signal;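 further: lysate comes from COS7 cells expressing LAP1 and is applied at 0.3 µg/mL; score merges spot fluorescence near 667 nm with signal-to-noise over triplicate slides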
Sam68 (KHDRBS1) = test: compounds binding KHDRBS1 protein – biochemical, small-molecule microarray, 635 nm fluorescence, primary screen (AID 1125); details: higher = more signal;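 further: score merges 667 nm channel intensity with signal to noise over triplicate slides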
[7] = tested on: Chordin-like protein 2 (CHRDL2); test: compounds binding chordin-like 2 – biochemical, small-molecule microarray, 635 nm fluorescence, primary screen (AID 1126); details: fluorescence 635 nm, higher = more signal;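 further: printed compound slides probed with Chrdl2 protein at 4 µg/mL for 1 h at 4 C; score merges 667 nm emission intensity with signal to noise over three replicate slides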
[8] = biological target: Concanavalin-A (Canavalia ensiformis) (UniProt P02866); test: compounds binding concanavalin A lectin – biochemical, small-molecule microarray, Alexa647 label, 635 nm, artefact control for SMM control protein annotation, primary screen (AID 1127); details: ConA-A647 binding fluorescence, higher = more signal;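 further: z combines 667 nm emission intensity with signal-to-noise across three replicate slides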
[9] = compounds binding Alexa647 anti-His antibody – biochemical, small-molecule microarray, 635 nm fluorescence, artefact control for SMM control protein annotation, primary screen (AID 1128); details: higher = more signal;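 further: score merges feature fluorescence with signal-to-noise for each printed compound spot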
[10] = tested on: Human papillomavirus type 1a E7 protein (residues 1-88); test: HPV1a E7 small-molecule binders, primary screen, biochemical, small-molecule microarray, residues 1-88, 635 nm (AID 1129); details: small-molecule microarray binding, fluorescence 635 nm; higher = more signal
[11] = biological target: Focal adhesion kinase 1 (Homo sapiens) (UniProt Q05397); test: PTK2 protein binding on printed compound slides – biochemical, small-molecule microarray, 635/667 nm fluorescence, BSA, DTT, primary screen (AID 1130); details: 635 nm fluorescence, higher = more signal;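 further: composite of spot emission at 667 nm and signal to noise over triplicate slides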
[12] = tested on: Fibrinogen (Alexa647-labelled); test: Alexa647-fibrinogen binding to printed small molecules – biochemical, small-molecule microarray, 635/667 nm fluorescence, artefact control for SMM control-protein annotation, profiling panel (AID 1131); details: fibrinogen-A647 binding fluorescence, higher = more signal;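 further: z-score merges 667 nm fluorescence with per-spot signal-to-noise over triplicate slides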
[13] = biological target: Follistatin (Homo sapiens) (UniProt P19883); test: FST protein binding to printed compounds – biochemical, small-molecule microarray, 635/667 nm fluorescence, primary screen (AID 1132); details: 635 nm fluorescence, higher = more signal
[14] = biological target: Fibroblast growth factor 2 (Homo sapiens) (UniProt P09038); test: basic fibroblast growth factor binding to printed compounds – biochemical, small-molecule microarray, 635/667 nm fluorescence, primary screen (AID 1133); details: FGF2, fluorescence 635/667, higher = more signal
[15] = JC-1 mitochondrial potential readout, lung cancer cells – cell-based, A549, JC-1 fluorescence, basal, 24 h, 100 nL, profiling panel (AID 1138); details: higher = more signal;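 further: A549 lung adenocarcinoma cells under basal conditions with no added stimulus; test concentration not given here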
Lefty1 = Lefty1 protein binding to printed compounds – biochemical, small-molecule microarray, 635/667 nm fluorescence, primary screen (AID 1139); details: fluorescence 635/667, higher = more signal
[16] = tested on: wheat germ agglutinin (Triticum aestivum), Alexa647-labelled; test: Alexa647-WGA lectin binding to printed small molecules – biochemical, small-molecule microarray, 635/667 nm fluorescence, artefact control for SMM control-protein annotation, profiling panel (AID 1140); details: WGA-A647 binding, 635 nm fluorescence, higher = more signal;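 further: score merges 667 nm feature emission with signal to noise over triplicate slides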
[17] = biological target: Luciferin 4-monooxygenase (Photinus pyralis) (UniProt P08659); test: inhibition of purified Photinus pyralis luciferase – biochemical, luminescence, purified enzyme, 2006 set, primary screen (AID 1141); details: purified firefly luciferase, SteadyGlo luminescence, 30 min; higher = more signal, called active from +8 up or from −8 down;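 further: cell-free assay with purified firefly luciferase at 100 ng per well in PBS; test concentration not given here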
Sequence of Luciferin 4-monooxygenase (Photinus pyralis) (P08659 whole entry, looked up): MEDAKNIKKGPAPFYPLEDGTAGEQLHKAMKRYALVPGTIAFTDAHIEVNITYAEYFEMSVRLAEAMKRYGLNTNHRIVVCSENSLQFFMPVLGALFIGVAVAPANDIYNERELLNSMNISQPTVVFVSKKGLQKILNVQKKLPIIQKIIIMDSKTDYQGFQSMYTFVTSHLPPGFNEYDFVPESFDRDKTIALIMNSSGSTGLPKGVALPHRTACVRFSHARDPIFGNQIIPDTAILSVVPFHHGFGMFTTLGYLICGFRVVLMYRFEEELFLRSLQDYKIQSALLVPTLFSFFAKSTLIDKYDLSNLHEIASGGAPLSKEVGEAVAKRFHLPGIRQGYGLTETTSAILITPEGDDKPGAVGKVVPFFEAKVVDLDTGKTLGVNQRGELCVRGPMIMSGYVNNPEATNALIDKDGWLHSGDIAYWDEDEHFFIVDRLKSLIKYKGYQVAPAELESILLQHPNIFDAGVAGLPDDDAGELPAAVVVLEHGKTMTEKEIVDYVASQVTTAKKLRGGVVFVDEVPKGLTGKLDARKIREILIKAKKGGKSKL

Sequence of Albumin (Bos taurus) (P02769 whole entry, looked up): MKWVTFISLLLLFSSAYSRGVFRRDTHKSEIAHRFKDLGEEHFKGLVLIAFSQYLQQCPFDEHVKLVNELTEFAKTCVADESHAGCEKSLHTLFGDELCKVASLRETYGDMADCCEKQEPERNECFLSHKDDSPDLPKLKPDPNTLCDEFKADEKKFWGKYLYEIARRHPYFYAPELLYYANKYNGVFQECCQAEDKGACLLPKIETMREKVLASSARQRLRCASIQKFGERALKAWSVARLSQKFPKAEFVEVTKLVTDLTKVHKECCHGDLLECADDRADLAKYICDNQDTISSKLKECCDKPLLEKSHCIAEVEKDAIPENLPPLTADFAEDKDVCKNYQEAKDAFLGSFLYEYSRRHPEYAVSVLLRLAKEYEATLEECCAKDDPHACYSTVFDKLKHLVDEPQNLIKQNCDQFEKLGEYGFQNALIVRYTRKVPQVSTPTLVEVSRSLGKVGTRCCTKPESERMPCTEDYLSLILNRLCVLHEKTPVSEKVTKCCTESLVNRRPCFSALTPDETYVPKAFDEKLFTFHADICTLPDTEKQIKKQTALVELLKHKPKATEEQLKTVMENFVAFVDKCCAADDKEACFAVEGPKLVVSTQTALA
Sequence of Focal adhesion kinase 1 (Homo sapiens) (Q05397 whole entry, looked up): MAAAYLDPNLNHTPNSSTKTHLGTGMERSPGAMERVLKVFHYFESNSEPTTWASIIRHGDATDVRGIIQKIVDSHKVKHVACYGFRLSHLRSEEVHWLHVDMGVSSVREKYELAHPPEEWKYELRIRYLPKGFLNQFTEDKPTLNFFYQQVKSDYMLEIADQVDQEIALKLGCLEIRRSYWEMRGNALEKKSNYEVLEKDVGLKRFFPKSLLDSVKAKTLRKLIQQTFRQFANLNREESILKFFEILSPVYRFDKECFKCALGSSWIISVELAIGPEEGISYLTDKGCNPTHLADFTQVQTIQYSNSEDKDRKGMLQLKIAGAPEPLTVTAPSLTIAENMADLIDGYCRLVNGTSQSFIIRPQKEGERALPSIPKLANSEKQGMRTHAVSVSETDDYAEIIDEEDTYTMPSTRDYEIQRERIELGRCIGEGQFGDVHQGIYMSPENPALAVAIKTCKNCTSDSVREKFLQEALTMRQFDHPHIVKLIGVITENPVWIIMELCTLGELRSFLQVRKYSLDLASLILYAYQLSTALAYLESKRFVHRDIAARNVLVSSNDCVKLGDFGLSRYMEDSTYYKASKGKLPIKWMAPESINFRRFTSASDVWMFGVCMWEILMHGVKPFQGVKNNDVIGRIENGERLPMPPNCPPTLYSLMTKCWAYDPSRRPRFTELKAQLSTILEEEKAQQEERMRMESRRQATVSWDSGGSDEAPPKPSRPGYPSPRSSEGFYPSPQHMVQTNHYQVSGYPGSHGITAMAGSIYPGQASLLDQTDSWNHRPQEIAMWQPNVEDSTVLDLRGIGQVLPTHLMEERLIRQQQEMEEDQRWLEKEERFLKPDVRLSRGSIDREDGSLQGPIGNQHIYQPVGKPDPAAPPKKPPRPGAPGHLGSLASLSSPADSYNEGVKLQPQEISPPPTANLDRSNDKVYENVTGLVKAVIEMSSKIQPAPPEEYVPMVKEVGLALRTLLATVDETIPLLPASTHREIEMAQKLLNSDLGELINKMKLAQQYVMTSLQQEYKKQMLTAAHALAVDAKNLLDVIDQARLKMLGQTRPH
Sequence of Fibroblast growth factor 2 (Homo sapiens) (P09038 whole entry, looked up): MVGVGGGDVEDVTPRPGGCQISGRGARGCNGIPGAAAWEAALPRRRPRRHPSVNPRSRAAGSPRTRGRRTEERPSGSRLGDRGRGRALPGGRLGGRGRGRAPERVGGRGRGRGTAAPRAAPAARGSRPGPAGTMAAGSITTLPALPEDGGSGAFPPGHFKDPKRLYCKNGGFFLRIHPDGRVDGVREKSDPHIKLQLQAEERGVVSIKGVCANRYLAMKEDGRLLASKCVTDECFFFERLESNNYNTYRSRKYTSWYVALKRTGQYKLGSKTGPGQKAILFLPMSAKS
Sequence of Concanavalin-A (Canavalia ensiformis) (P02866 whole entry, looked up): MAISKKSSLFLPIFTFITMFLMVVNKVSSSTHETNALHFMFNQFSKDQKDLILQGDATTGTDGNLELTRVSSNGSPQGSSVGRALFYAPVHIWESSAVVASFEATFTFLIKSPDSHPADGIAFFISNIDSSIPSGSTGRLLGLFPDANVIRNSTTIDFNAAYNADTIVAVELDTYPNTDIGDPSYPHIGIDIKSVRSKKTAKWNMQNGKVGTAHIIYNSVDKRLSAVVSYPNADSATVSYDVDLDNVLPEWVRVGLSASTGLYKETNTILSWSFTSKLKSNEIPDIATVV
Sequence of Follistatin (Homo sapiens) (P19883 whole entry, looked up): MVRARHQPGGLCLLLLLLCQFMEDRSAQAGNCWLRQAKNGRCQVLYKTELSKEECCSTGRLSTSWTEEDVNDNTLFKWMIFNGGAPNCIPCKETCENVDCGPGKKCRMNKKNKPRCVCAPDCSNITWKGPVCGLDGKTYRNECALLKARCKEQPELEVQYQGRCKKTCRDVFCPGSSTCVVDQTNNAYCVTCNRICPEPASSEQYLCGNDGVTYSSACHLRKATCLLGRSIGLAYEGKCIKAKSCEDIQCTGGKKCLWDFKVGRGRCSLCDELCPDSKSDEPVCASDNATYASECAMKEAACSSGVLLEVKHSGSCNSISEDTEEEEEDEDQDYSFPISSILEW

Row | Structure (SMILES) | composite z-score (Albumin (Bos taurus)) | composite Z-score [1] | composite z-score [2] | composite z-score [3] | composite z-score [4] | composite z-score [5] | composite z-score [6] | composite z-score (Sam68 (KHDRBS1)) | composite z-score [7] | composite z-score [8] | composite z-score [9] | composite z-score [10] | composite z-score [11] | composite z-score [12] | composite z-score [13] | composite z-score [14] | z-score [15] | composite z-score (Lefty1) | composite z-score [16] | z-score [17]
1 | CN1C(=O)C2C=CC(C(O)C#Cc3ccccc3)N(N3CCCCC3)C2C1=O (stereo not given) | 0.268 | 1.04 (inactive) | 1.15 | 0.519 | 0.798 | 0.19 | 1.3 | -0.156 | 0.111 | 0.82 | 2.14 | 0.392 | -0.381 | 0.933 | 0.718 | 0.756 | 0.534 | -0.418 | 1.3 | -1.69 (inactive)
2 | COc1ccccc1CN1C(=O)c2ccccc2[C@@]2(Cc3ccccc3N(CC(C)C)C2=O)[C@@H]1c1ccc(CO)cc1 | -0.119 | 0.188 (inactive) | -0.211 | -0.143 | -0.137 | 0.19 | 0.249 | 0.253 | -0.238 | 0.277 | -0.259 | -0.827 | -0.362 | -0.705 | -0.114 | -0.556 | 0.379 | -0.0355 | -0.219 | -0.35 (inactive)
3 | O=C(NCCN1CCOCC1)C1N=C(c2ccc(OCCCO)cc2)N(c2ccccc2)O1 (stereo not given) | 0.439 | 0.267 (inactive) | 0.0261 | 0.119 | 0.835 | 2.79 | 0.908 | 1.3 | 1.41 | 0.691 | 1.22 | 1.29 | 0.124 | 0.545 | 1.52 | 1.58 | 1.23 | 0.813 | 0.61 | -8.16 (active)
4 | O=C(OCc1ccccc1)C1=CCC2c3[nH]c4ccccc4c3C(=O)C1N2S(=O)(=O)c1ccccc1[N+](=O)[O-] (stereo not given) | 0.994 | 0.0421 (inactive) | 0.6 | 0.285 | 0.777 | 2.61 | 0.335 | 1.06 | -0.328 | 0.996 | 1.28 | 1.26 | -0.134 | 0.906 | 1.11 | 0.491 | -2.71 | 0.5 | 0.743 | 0.895 (inactive)
5 | COc1ccc(C#Cc2ccc3c(c2)[C@]2(C(=O)N3)[C@H](c3ccccc3OCCO)N3[C@H](c4ccccc4)[C@H](c4ccccc4)OC(=O)[C@H]3[C@@H]2C(=O)Nc2nc3ccccc3s2)cc1 | 0.187 | 0.317 (inactive) | 1.12 | 0.0559 | 0.327 | 0.646 | 0.0878 | 1.31 | 0.886 | 0.931 | 1.5 | 1.16 | 0.717 | 0.767 | 1.25 | 1.19 | -2.28 | 1.33 | 0.828 | -1.36 (inactive)
